# Experimental data from ChEMBL document CHEMBL4513146, “CO-ADD screening of Karazin Kharkiv National University (Ukraine) compounds”.
# Entries with a potency or affinity are not part of this list.
# Tested on: Candida albicans
# Details: Concentration 32 ug.mL-1; ASSAY_TEST Inhibition of Fungal Growth; detection method Absorption (OD530)
row,Compound,Inhibition [%]
1,Cc1cccc(NC(=O)CSc2nnc3c(=O)n(-c4ccccc4)ccn23)c1,1.31
2,COc1ccc(N2CCN(C(=O)Cn3nc4ccc(S(=O)(=O)C(C)(C)C)nn4c3=O)CC2)cc1,-0.23
3,CCOC(=O)N1CCN(C(=O)CCc2nnc3c4cc(-c5ccc(F)cc5)nn4ccn23)CC1,2.97
4,COc1ccccc1N1CCN(C(=O)CSc2nc3ccccc3n3c(C(C)C)nnc23)CC1,-2.8
5,COc1ccc(NC(=O)c2ccc3nn(CC(=O)Nc4cccc(SC)c4)c(=O)n3c2)cc1,7.63
6,CC(C)c1nnc2c(SCC(=O)Nc3ccccc3Br)nc3ccccc3n12,4.2
7,Cc1ccc(NC(=O)Cn2nc3c4cc(-c5ccc(C)c(C)c5)nn4ccn3c2=O)c(Cl)c1,-1.09
8,Cc1nnc2ccc(S(=O)(=O)N(Cc3cccc(F)c3)c3cccc(Cl)c3)cn12,-0.21
9,CCOc1ccc(N(Cc2cccc(F)c2)S(=O)(=O)c2ccc3nncn3c2)cc1,1.76
10,COc1cc(NC(=O)Cn2nc3ccc(-c4ccc(Cl)cc4)nn3c2=O)cc(OC)c1,1.47
11,Cc1nnc2c(SCC(=O)Nc3ccc4c(c3)OCCO4)nc3ccccc3n12,1.7
12,COc1cc(OC)c(NC(=O)Cn2nc3ccc(Sc4cccc(F)c4)nn3c2=O)cc1Cl,6.91
13,Cc1cc(C)cc(Nc2nc(C)cc3nn(CC(=O)NCc4ccco4)c(=O)n23)c1,2.86
14,CCOc1ccc(NC(=O)Cn2nc3c4cc(-c5ccc(C)cc5)nn4ccn3c2=O)cc1,1.16
15,O=C(Cn1nc2c3cc(-c4ccc(F)cc4)nn3ccn2c1=O)Nc1ccc(Br)cc1,14.76
16,CCCCn1c(=O)c2sccc2n2c(=O)n(CC(=O)N(C)c3ccccc3)nc12,-0.48
17,Cc1ccc(-c2ccc3nn(Cc4ccc5c(c4)OCO5)c(=O)n3n2)cc1C,1.11
18,COc1ccc(CNC(=O)Cn2nc3c(N4CCN(c5ccccc5)CC4)nccn3c2=O)cc1,4.36
19,COc1cccc(NC(=O)Cn2nc3ccc(-c4ccc(Cl)cc4)nn3c2=O)c1,2.11
20,COc1ccc(NC(=O)Cn2nc3ccc(SC(C)C)nn3c2=O)cc1OC,1.32

row,Compound,Inhibition [%]
1,COc1ccc(NC(=O)c2ccc3nn(CC(=O)Nc4ccc5c(c4)OCCO5)c(=O)n3c2)cc1,1.62
2,CCCCn1c(=O)c2sccc2n2c(=O)n(CC(=O)N3CCCC(C(=O)OCC)C3)nc12 (stereo not given),-3.31
3,COc1ccccc1NC(=O)Cn1nc2c(Sc3ccccc3)nccn2c1=O,1.31
4,Cc1cc(C)c(NC(=O)Cn2nc3c4c5c(sc4ncn3c2=O)CCCC5)c(C)c1,39.7
5,O=C(CSc1nnc2c(=O)n(Cc3ccc(F)cc3)ccn12)NC1CCCC1,5.19
6,Cc1ccc(Cl)cc1NC(=O)CSc1nc2ccccc2n2c(C)nnc12,5.91
7,COC(=O)c1ccc(NC(=O)Cn2nc3c4cc(-c5ccc(Cl)cc5)nn4ccn3c2=O)cc1,2.64
8,Cc1ccc(NC(=O)Cn2nc3c(SCc4ccc(Cl)cc4)nccn3c2=O)c(C)c1,0.54
9,Cc1ccc(-c2cc3c4nn(CC(=O)Nc5ccccc5Cl)c(=O)n4ccn3n2)cc1,0.36
10,COc1ccc(NC(=O)C(C)Sc2nnc3c(=O)n(-c4ccc(C)c(C)c4)ccn23)cc1 (stereo not given),-1.2
11,CC(C)n1c(=O)c2ccc(C(=O)NC3CCCC3)cc2n2c(=O)n(Cc3cccc(C(F)(F)F)c3)nc12,1.19
12,Cc1ccc(C)c(S(=O)(=O)Nc2ccc3nncn3n2)c1,0.56
13,COc1ccc(CNC(=O)Cn2nc3c(SCc4ccc(Cl)cc4)nccn3c2=O)cc1,1.91
14,O=C(CSc1nnc2c(=O)n(-c3ccccc3)ccn12)Nc1ccc(Br)cc1F,2.95
15,Cc1nnc2c(=O)n(CC(=O)Nc3ccc(C(C)C)cc3)c3ccccc3n12,5.98
16,COc1ccc(-c2cc3c4nn(CC(=O)Nc5ccccc5Cl)c(=O)n4ccn3n2)cc1,6.88
17,COc1ccc(CCn2c(=O)c3sccc3n3c(=O)n(Cc4ccccc4Cl)nc23)cc1OC,-1.24
18,O=C(Cn1nc2ccc(SC3CCCCC3)nn2c1=O)Nc1ccc2c(c1)OCO2,1.48
19,O=S(=O)(c1ccc2nncn2c1)N(Cc1ccc(Cl)cc1)c1ccc2c(c1)OCO2,2.29
20,O=C(Cn1nc2c(Sc3ccccc3)nccn2c1=O)Nc1ccc2c(c1)OCCO2,-0.06

# Tested on: Cryptococcus neoformans
# Details: Concentration 32 ug.mL-1; ASSAY_TEST Inhibition of Fungal Growth; detection method Resazurin; Absorption (OD600-OD570); plate type 384well; NBS; CORNING #3640
row,Compound,Inhibition [%]
1,Cc1cccc(NC(=O)CSc2nnc3c(=O)n(-c4ccccc4)ccn23)c1,-14.94
2,COc1ccc(N2CCN(C(=O)Cn3nc4ccc(S(=O)(=O)C(C)(C)C)nn4c3=O)CC2)cc1,-28.46
3,CCOC(=O)N1CCN(C(=O)CCc2nnc3c4cc(-c5ccc(F)cc5)nn4ccn23)CC1,-14.63
4,COc1ccccc1N1CCN(C(=O)CSc2nc3ccccc3n3c(C(C)C)nnc23)CC1,-16.67
5,COc1ccc(NC(=O)c2ccc3nn(CC(=O)Nc4cccc(SC)c4)c(=O)n3c2)cc1,-24.03
6,CC(C)c1nnc2c(SCC(=O)Nc3ccccc3Br)nc3ccccc3n12,-6.3
7,Cc1ccc(NC(=O)Cn2nc3c4cc(-c5ccc(C)c(C)c5)nn4ccn3c2=O)c(Cl)c1,-13
8,Cc1nnc2ccc(S(=O)(=O)N(Cc3cccc(F)c3)c3cccc(Cl)c3)cn12,-11.05
9,CCOc1ccc(N(Cc2cccc(F)c2)S(=O)(=O)c2ccc3nncn3c2)cc1,-4.27
10,COc1cc(NC(=O)Cn2nc3ccc(-c4ccc(Cl)cc4)nn3c2=O)cc(OC)c1,-13.03
11,Cc1nnc2c(SCC(=O)Nc3ccc4c(c3)OCCO4)nc3ccccc3n12,-7.59
12,COc1cc(OC)c(NC(=O)Cn2nc3ccc(Sc4cccc(F)c4)nn3c2=O)cc1Cl,-5.99
13,Cc1cc(C)cc(Nc2nc(C)cc3nn(CC(=O)NCc4ccco4)c(=O)n23)c1,-8.71
14,CCOc1ccc(NC(=O)Cn2nc3c4cc(-c5ccc(C)cc5)nn4ccn3c2=O)cc1,-37.08
15,O=C(Cn1nc2c3cc(-c4ccc(F)cc4)nn3ccn2c1=O)Nc1ccc(Br)cc1,4.1
16,CCCCn1c(=O)c2sccc2n2c(=O)n(CC(=O)N(C)c3ccccc3)nc12,-15.83
17,Cc1ccc(-c2ccc3nn(Cc4ccc5c(c4)OCO5)c(=O)n3n2)cc1C,-18.91
18,COc1ccc(CNC(=O)Cn2nc3c(N4CCN(c5ccccc5)CC4)nccn3c2=O)cc1,-9.25
19,COc1cccc(NC(=O)Cn2nc3ccc(-c4ccc(Cl)cc4)nn3c2=O)c1,-14.88
20,COc1ccc(NC(=O)Cn2nc3ccc(SC(C)C)nn3c2=O)cc1OC,-1.1

row,Compound,Inhibition [%]
1,COc1ccc(NC(=O)c2ccc3nn(CC(=O)Nc4ccc5c(c4)OCCO5)c(=O)n3c2)cc1,-23.54
2,CCCCn1c(=O)c2sccc2n2c(=O)n(CC(=O)N3CCCC(C(=O)OCC)C3)nc12 (stereo not given),-9.46
3,COc1ccccc1NC(=O)Cn1nc2c(Sc3ccccc3)nccn2c1=O,-4.93
4,Cc1cc(C)c(NC(=O)Cn2nc3c4c5c(sc4ncn3c2=O)CCCC5)c(C)c1,-18.32
5,O=C(CSc1nnc2c(=O)n(Cc3ccc(F)cc3)ccn12)NC1CCCC1,-22.84
6,Cc1ccc(Cl)cc1NC(=O)CSc1nc2ccccc2n2c(C)nnc12,-21.14
7,COC(=O)c1ccc(NC(=O)Cn2nc3c4cc(-c5ccc(Cl)cc5)nn4ccn3c2=O)cc1,-4.53
8,Cc1ccc(NC(=O)Cn2nc3c(SCc4ccc(Cl)cc4)nccn3c2=O)c(C)c1,-21.97
9,Cc1ccc(-c2cc3c4nn(CC(=O)Nc5ccccc5Cl)c(=O)n4ccn3n2)cc1,-23.03
10,COc1ccc(NC(=O)C(C)Sc2nnc3c(=O)n(-c4ccc(C)c(C)c4)ccn23)cc1 (stereo not given),-9
11,CC(C)n1c(=O)c2ccc(C(=O)NC3CCCC3)cc2n2c(=O)n(Cc3cccc(C(F)(F)F)c3)nc12,-23.89
12,Cc1ccc(C)c(S(=O)(=O)Nc2ccc3nncn3n2)c1,-3.83
13,COc1ccc(CNC(=O)Cn2nc3c(SCc4ccc(Cl)cc4)nccn3c2=O)cc1,-11.5
14,O=C(CSc1nnc2c(=O)n(-c3ccccc3)ccn12)Nc1ccc(Br)cc1F,-12.46
15,Cc1nnc2c(=O)n(CC(=O)Nc3ccc(C(C)C)cc3)c3ccccc3n12,-14.04
16,COc1ccc(-c2cc3c4nn(CC(=O)Nc5ccccc5Cl)c(=O)n4ccn3n2)cc1,-15.65
17,COc1ccc(CCn2c(=O)c3sccc3n3c(=O)n(Cc4ccccc4Cl)nc23)cc1OC,-27.91
18,O=C(Cn1nc2ccc(SC3CCCCC3)nn2c1=O)Nc1ccc2c(c1)OCO2,-3.38
19,O=S(=O)(c1ccc2nncn2c1)N(Cc1ccc(Cl)cc1)c1ccc2c(c1)OCO2,-11.3
20,O=C(Cn1nc2c(Sc3ccccc3)nccn2c1=O)Nc1ccc2c(c1)OCCO2,-3.83
